Screening results as filed in PubChem.
Chronic BCR inh = qHTS Assay to Find Inhibitors of Chronic Active B-Cell Receptor Signaling | Potency, µM (titrated, usually from 46.1 µM), for the others: at the highest dose activity change, negative = inhibition, actives largely listed as inhibitors | ABC-DLBCL IkBa-CBG/CBR reporter, luminescence ratio, 4 h | 340,000 tested, 0.05% active | AID 493014, 2011; active means well fitted inhibition curve with a large enough effect in the signal ratio, with a control signal flat, not every such curve was filed as active; inconclusive means small, poorly fitted or top-dose-only effect, or effect the other way, or a change in a side signal; the % refers to the signal ratio;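 further: potency means the concentration at half of the fitted maximal effect; plate controls were basal doxycycline-induced cells for no effect and cells given 10 µM MG132 for full effect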
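TMD8 ABC-DLBCL cells carrying doxycycline-inducible green luciferase fused to IkappaBalpha plus unfused red luciferase were exposed to compounds (up to 46 uM) for 4 hrs at 37C. Activity came from the overlap-corrected green/red luminescence ratio.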
TCR act = Activators of T cell receptors: qHTS campaign. 330,000 tested, under 10 active. Potency, µM (top dose mostly 9.22 µM), for the others: at the top dose activation of IL-2 secretion, hits mostly activators. AID 504894, 2011. primary human leukocytes, anti-CD3, IL-2 HTRF, 48 h; further: % of control where 0% means no effect
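Readout: HTRF IL-2, Eu-cryptate/d2 antibody pair, 320nm excitation, 665nm emission. Stimulus: a-CD3 beads, no co-stimulation. Cells: primary human leukocytes. Exposure: 48 hr with compound.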
Tb PFK inh-1 = qHTS Assay to Find Inhibitors of T. brucei phosphofructokinase; ATP-dependent 6-phosphofructokinase (Trypanosoma brucei brucei), O15648; T. brucei PFK, ADP-Glo luminescence; Potency, µM (series often up to 57.5 µM), for inactives: top-dose activity, negative = inhibition, usual class: inhibitors; 330,000 tested, 0.17% active;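 further: potency means the concentration at half of the fitted maximal effect; 0% = uninhibited 1x PFK enzyme wells and -100% = no-enzyme wells; nearly all actives have a fitted effect of over 60% in size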
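Activity is normalized to no-enzyme wells (full inhibition) and 1.25 nM enzyme wells (no inhibition). Reaction: 0.5 mM F6P, 0.1 mM ATP, 45 min RT, ADP-Glo luminescence; concentration-response curves fitted and classed by quality.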
CCT modulator = High-Throughput Screening for Modulators of Cytosolic Chaperonin Activity; purified chaperonin ATPase assay, HTRF ADP detection, 30 min; activity change, % (test concentration not listed), hits read low; 360,000 tested, 0.3% active; AID 651819, 2012; in the data active means activity change below about -30%; further: on the % scale 0 is the no-effect control and ±100 the full control effect
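ATPase activity: ADP formed was measured by HTRF Transcreener (665/615 nm ratio) after 30 min at 37 deg C with 10 uM ATP. Compounds screened at one 76 uM concentration against 40 or 20 nM TRiC in Tris pH 7.4/KCl/MgCl2/DTT buffer.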
ASM inhibitor = Inhibitors of Secretory Acid Sphingomyelinase (S-ASM): qHTS; Sphingomyelin phosphodiesterase (Homo sapiens), P17405; placental ASM, HMU-PC fluorogenic substrate, 60 min; Potency, µM (doses to about 57.5 µM), inactives show at the top dose activity change, negative = inhibition, hits mostly inhibitors; 340,000 tested, 0.006% active; AID 504937, 2011; further: potency means the concentration at half of the fitted maximal effect
Target sequence (P17405 47-631 limits assumed): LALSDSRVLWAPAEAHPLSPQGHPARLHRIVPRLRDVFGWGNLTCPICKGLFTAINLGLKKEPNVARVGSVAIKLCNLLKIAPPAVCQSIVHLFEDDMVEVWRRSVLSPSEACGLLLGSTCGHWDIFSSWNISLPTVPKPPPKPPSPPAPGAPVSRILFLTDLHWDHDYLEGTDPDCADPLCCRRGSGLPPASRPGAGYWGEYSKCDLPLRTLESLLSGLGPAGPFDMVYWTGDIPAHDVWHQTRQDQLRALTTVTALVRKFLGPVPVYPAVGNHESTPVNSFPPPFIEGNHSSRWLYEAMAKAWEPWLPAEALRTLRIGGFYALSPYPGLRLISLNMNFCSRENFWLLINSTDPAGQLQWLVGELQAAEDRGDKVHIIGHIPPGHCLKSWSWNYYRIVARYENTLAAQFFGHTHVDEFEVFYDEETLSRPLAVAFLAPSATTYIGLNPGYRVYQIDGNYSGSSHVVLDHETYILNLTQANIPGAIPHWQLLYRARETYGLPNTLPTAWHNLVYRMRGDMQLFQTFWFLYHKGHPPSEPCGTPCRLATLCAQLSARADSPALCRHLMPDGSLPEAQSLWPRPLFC
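HMU-PC0 cleavage (9 uM final) by human placental ASM, 60 min at 37 °C following 10 min compound exposure at RT; stopped at pH 10, fluorescence Ex 386/Em 447 nm.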
Tb PFK KinaseGlo = Tb PFK orthogonal confirmatory assay using ATP depletion (Kinase-Glo Plus) as an alternative measure of Tb PFK activity: Hit Validation | AID 504636, 2011 | 1,100 tested, 47% active | Tb PFK enzyme, ATP depletion, Kinase-Glo Plus luminescence | shares compounds with Tb PFK inh-1 | Potency, µM (series often up to 57.5 µM), for the others: at the highest dose inhibition; calls by dose curve; further: potency means the concentration at half of the fitted maximal effect; nearly all actives have a fitted effect of over 60% in size
Tb PFK inh-2 = Inhibitors of T. brucei phosphofructokinase: Hit Validation; shares compounds with Tb PFK inh-1; purified T. brucei PFK, ADP-Glo luminescence, 45 min; 1,100 tested, 41% active; Potency, µM (titrated, usually from 57.5 µM), without a hit: at the highest dose activity change, negative = inhibition, hits mostly inhibitors;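 further: potency means the concentration at half of the fitted maximal effect; plate controls were full PFK enzyme control for no effect and no enzyme control for full effect; nearly all actives have a fitted effect of over 60% in size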
* hit, by the source's call; i = inactive; ? = inconclusive; nt = not tested or not shown; [ ] = another dose, or the depositor's remark. In the library only some 0.49% were active in any assay of this set; here they are far more common. Unless noted, the call rests on the fitted dose curve; in most records, active means well fitted curve in the direction sought with a large enough effect; inconclusive means small, poorly fitted or top-dose-only effect, or another doubt; inactive means no such curve, though single readings can be large; an effect the other way counts as inactive or inconclusive.

SMILES	Chronic BCR inh	TCR act	Tb PFK inh-1	CCT modulator	ASM inhibitor	Tb PFK KinaseGlo	Tb PFK inh-2
O=C1N=c2ccccc2=C1c1sc(Nc2ccc(O)cc2)nc1O	?	2%	?	1	?	-3%	15%
COc1ccc(-c2oc3cccnc3c2/C=C/c2ccc(OC)c(OC)c2)cc1	?	-14%	-2%	0	i	nt	nt
CCCCc1ccc(-n2nnnc2SCC(=O)Nc2cc(OC)c([N+](=O)[O-])cc2C)cc1	?	-8%[46.1 µM]	?	-6	-13%	7%	-2%
COC(=O)c1sc(NC(=O)c2cc(-c3ccccc3)nc3ccccc23)c(C#N)c1C	?	-1%	6.7µM*	-2	-18%	8.5µM*	15µM*
CCOc1cc(C(=O)OCc2ccc([N+](=O)[O-])cc2)ccc1OCC(=O)N1CCOCC1	0%	-3%	?	1	-1%	15µM*	27µM*
NS(=O)(=O)c1ccc(NC(=O)Nc2ccc(Cl)cc2)cc1	5%	-4%	12µM*	-1	0%	6µM*	11µM*
C=CCNC(=S)N1Cc2cc(Br)ccc2-n2nncc2C1	nt	nt	nt	2	nt	nt	nt
CC(=O)Nc1cccc(NC(=S)Nc2ccc(F)c(Cl)c2)c1	?	-9%	21µM*	1	0%	?	?
O=C(Nc1ccc2c(c1)OCO2)c1cccn(Cc2cccc([N+](=O)[O-])c2)c1=O	-4%	nt	nt	nt	nt	nt	nt
CCOC(=O)[C@]12Cc3cc(OC)ccc3[C@H]1N(CCC(=O)OC)C(=O)c1cc(OC)ccc12	nt	nt	nt	-2	nt	nt	nt
CSCCC(c1nnnn1-c1ccc2c(c1)OCCO2)N1CCC(n2c(=O)[nH]c3ccccc32)CC1 (stereo not drawn)	nt	nt	nt	-1	nt	nt	nt
Cc1cc(C)c(OCC(=O)Nc2cc(C(=O)O)cc(C(=O)O)c2)cc1C	-6%	9%	21µM*	1	18%	8.5µM*	19µM*
Cn1cccc1/C=C1\C(=O)NC(=O)N(Cc2ccccc2)C1=O	?	12%	1%	-1	-2%	nt	nt
Cc1cc(C)nc(/N=C(\N)c2c(O)[nH]c(=O)[nH]c2=O)n1	-1%	3%	?	-3	1%	?	-16%
Cc1ccc(C(=O)NCC(=O)NCC(=O)OCc2ccc(F)cc2)cc1	?	2%	-5%	3	2%	nt	nt
Cc1ccc(-c2ccc(C3C(C#N)=C(N)Oc4n[nH]c(C)c43)o2)cc1 (stereo not drawn)	?	-7%	?	1	-7%	?	-17%
CCC1([N+](=O)[O-])COP(N)(=O)OC1 (stereo not drawn)	nt	-9%	nt	-1	2%	nt	nt
O=C(O)c1ccc(-n2cccc2/C=C2/NC(=O)N(c3ccccc3)C2=O)cc1	?	3%	?	1	10%	?	19µM*
CN(C)C=Nc1ccc(Cl)c(Cl)c1	-11%	-3%	27µM*	-1	1%	12%	-8%
O=C(Cn1ccc2ccccc2c1=O)NCCC(=O)N1CCN(c2cccc(Cl)c2)CC1	-20%	3%	24µM*	-2	-2%	?	?
O=C(N/N=C/c1ccco1)C1COc2ccccc2O1 (stereo not drawn)	2%	-3%[46.1 µM]	?	0	2%	?	?
CSC(SC)=C(C#N)C(=O)c1ccccc1	?	-4%	-10%	0	1%	nt	nt
C=C(C)C(=O)Nc1cccc(C2=NOC3(C2)C[C@@H](C(N)=O)N(C(=O)/C=C/C=C/C)C3)c1 (stereo partly drawn)	?	-5%	3.8µM*	-1	-1%	0.13µM*	0.19µM*
Cc1cc(C)c(OCC(=O)Nc2cccc(NC(=O)c3ccco3)c2)c(Br)c1	?	2%	0%	0	-13%	nt	nt
O=C1NCN(c2ccccc2)C12CCN(C(c1nnnn1C1CCCCC1)C1CC1)CC2 (stereo not drawn)	nt	nt	nt	0	nt	nt	nt
SMILES	Chronic BCR inh	TCR act	Tb PFK inh-1	CCT modulator	ASM inhibitor	Tb PFK KinaseGlo	Tb PFK inh-2
Cc1ccc(S(=O)(=O)N2Cc3cc(N4CCOCC4)ccc3-n3nncc3C2)cc1	nt	nt	nt	0	nt	nt	nt
NS(=O)(=O)c1ccc(NC(=S)NCc2cccc(Cl)c2)cc1	-1%	1%[46.1 µM]	?	0	-6%	1.5µM*	2.4µM*
Cc1ccc2c(c1)=C(c1ccccc1)N(O)CC(=O)N=2	?	-27%	-5%	2	4%	nt	nt
COc1ccc(C(=O)COC(=O)/C=C/c2ccccc2)c(OC)c1	?	-1%	?	-1	-2%	?	-14%
CC(=O)Nc1ccc2nc(NC(=O)c3ccc([N+](=O)[O-])o3)sc2c1	?	10%	-6%	1	-3%	nt	nt
CC(O)CNc1ccc([N+](=O)[O-])c2cccnc12 (stereo not drawn)	-3%	1%[46.1 µM]	0%	1	-10%	nt	nt
O=C(Cn1cnc2ccccc2c1=O)NCCC(=O)N1CCC2(CC1)OCCO2	1%	1%	0%	0	4%	nt	nt
CC(=O)NS(=O)(=O)c1ccc(NC(=O)CSc2ccc(Cl)cc2)cc1	-1%	nt	30µM*	1	1%	13µM*	30µM*
COc1cc(O)c2c(c1)/C=C/C[C@H](O)[C@H](O)C(=O)CCC[C@H](C)OC2=O	nt	nt	nt	-2	nt	nt	nt
C=CC#CC[N+]1(CC#Cc2ccccc2)CCOCC1	3%	-2%[46.1 µM]	?	-4	-8%	-29%	?
Oc1cc2c(cc1O)[C@@H](c1ccccc1)CNCC2	-2%	-1%	12µM*	-10	8%	1.9µM*	4.8µM*
O=C(NCc1cccc(Cl)c1)c1cc(COc2ccc3ncccc3c2)on1	-23%	1%	15µM*	0	-9%	12µM*	13µM*
O=C(C1=C[C@@H](C2CCCCC2)C[C@@H](OCc2ccc(CO)cc2)O1)N1CCN(Cc2ccc3c(c2)OCO3)CC1	?	-2%	-2%	0	0%	nt	nt
COc1ccc(/C(N)=N/OC(=O)c2c(-c3ccccc3Cl)noc2C)cc1OC	?	-7%	-3%	-3	-1%	nt	nt
CN(C)c1ccc(/C=N/NC(=O)c2ccnn2C)cc1	?	2%	?	-3	12%	-15%	-12%
CCOC(=O)c1c(/N=C/C2C(=O)NC(=S)NC2=O)sc2c1CCC2	1%	-93%	5%	2	-5%	nt	nt
N=c1ccn(Cc2cccc(Cl)c2)cc1	-2%	4%	7.6µM*	0	0%	?	19µM*
